In all, about 63,000 compounds went through this assay and about 1,100 (1.7%) were called active. This is one part of a sample in which actives are shown more often than they occur. Results with a measured potency or affinity are listed apart. Unmarked numbers belong to inactive results.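 The calls were made as follows: active = compounds whose percent cytotoxicity in the single-dose primary screen, scaled between solvent and toxic-drug controls, exceeds 50; inactive = the rest.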

The nature of the experiment: cytotoxicity in KRAS-transformed pancreatic duct cells, primary screen, cell-based, fluorescence, HTS (AID 431).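 Also: 0% = DMSO solvent wells and 100% = doxorubicin-treated wells.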 The following applies: HPDE-C7K KRASV12 cells, Alamar Blue viability, 48 h; at 10 µM; stronger effect = higher value. Background: The colour change of resazurin is a common sign of viable cells or microbes.
With `Cn1nnc2cc(C(=O)NC(C)(C)C)ccc21`, the cytotoxicity is 3.4%.

With `CCOC(=O)C1=C(C)N=C2SC(CC)C(=O)N2C1c1cccc(F)c1` (stereo not drawn), the cytotoxicity is -16.9%.

As to `CCOC(=O)C1=C(SCC(=O)Nc2ccccc2)NC(=O)C(C#N)C12CCCCC2` (stereo not drawn), the cytotoxicity was 5.3%.

As to `C=C(C)COc1ccc(-c2[nH]ncc2-c2ccc(OC)c(OC)c2)c(O)c1`, the cytotoxicity is 4.1%.

For `CCOC(=O)C1=CN(C)C=C(C(=O)OCC)C1c1ccsc1`, the cytotoxicity is 6.2%.

As for `Cc1ccc(-c2nnn(CC(=O)N(c3ccccc3)C(C(=O)NC3CCCC3)c3ccco3)n2)o1` (stereo not drawn), the cytotoxicity was -7.9%.

With `CCc1oc2ccccc2c1C(=O)CCN1CCCCC1`, the cytotoxicity was 9.9%.

`O=C(CSc1nc(-c2ccccc2)nc2c1CCCC2)N1CCOCC1`: the cytotoxicity was -14.2%.

In the case of `O=C(O)C1C2C=CC3(CN(Cc4ccncc4)C(=O)C13)O2` (stereo not drawn), the cytotoxicity was -2.7%.

Turning to `COc1ccccc1N1CCN(Cc2ccc(OC)c(OC)c2OC)CC1`, the cytotoxicity is -15.5%.

Regarding `COc1ccccc1OCCNC(=O)c1cccs1`, the cytotoxicity was -0.7%.

With `Cc1cc(C)nc(SCc2nnc(SCC(=O)N3CCOCC3)o2)n1`, the cytotoxicity is 4.2%.

Turning to `Clc1ccc(-n2ncc3c(NCc4ccco4)ncnc32)cc1`, the cytotoxicity is 8.8%.

As for `CCCC1COC(Cn2cncn2)(c2ccc(C)cc2)O1` (stereo not drawn), the cytotoxicity is -8.6%.

For the compound `CCN(C(=O)CSc1nnc(Cn2nnc3ccccc32)o1)c1nc(-c2ccccc2)cs1`, the cytotoxicity was -0.5%.

For `Cc1n[nH]c(C)c1C(=O)CC1(O)C(=O)N(CCc2ccccc2)c2ccc(Cl)cc21` (stereo not drawn), the cytotoxicity is 16.8%.

Turning to `CCOC(=O)c1ccccc1NC(=O)COC`, the cytotoxicity is -2.8%.

As for `O=C(Nc1nccs1)c1cc2sccc2n1Cc1ccc(F)cc1`, the cytotoxicity is -3.4%.

As to `CCOc1ccc2[nH]c(=O)c(CN(Cc3ccco3)C(=O)c3cccc(F)c3)cc2c1`, the cytotoxicity was 82% (active).

For the compound `C=CCn1c(Cc2csc(N)n2)nnc1SCc1ccc(C(=O)OC)cc1`, the cytotoxicity is -10.3%.

On to `Cc1ccc(-c2cc(-c3cccc(F)c3)n[nH]2)c(O)c1`, for which the cytotoxicity was 10.8%.

Regarding `O=C1CCC(=O)N1c1cccc(-c2nc3ccccc3o2)c1`, the cytotoxicity is 1.5%.

Take `CCCCn1c2c(c3ccccc31)CCc1nonc1-2`: the cytotoxicity was 14.8%.

Turning to `CCOC(=O)c1[nH]c2c(c1C)C(=O)CC(c1ccco1)C2` (stereo not drawn), the cytotoxicity is 59.2% (active).

Regarding `c1csc(-c2nn3c(C4COc5ccccc5O4)nnc3s2)c1` (stereo not drawn), the cytotoxicity is -1.6%.

For the compound `CCCOc1c(OC)cccc1C1CC(=O)Nc2cc3c(cc21)OCCO3` (stereo not drawn), the cytotoxicity was 68.7% (active).

For the compound `COc1cc(C2C(C#N)=C(N)Oc3cc(N)ccc32)cc(OC)c1OC` (stereo not drawn), the cytotoxicity is 54.9% (active).

In the case of `CCc1ncc(C(O)c2cccc(OC)c2OC)n1C` (stereo not drawn), the cytotoxicity is 6.9%.

With `O=C1COc2ccc3ccccc3c2CN1`, the cytotoxicity is -9.6%.

`Cn1c(CN2CCOCC2)nnc1SCC(=O)Nc1nccs1`: the cytotoxicity is 1.8%.

`COC(=O)c1c(NC(=O)c2ccc(Br)s2)sc2c1CCC2`: the cytotoxicity was 64.4% (active).

As to `Cc1nc2cc(C(F)(F)F)ccc2n1C1CCN(CC(=O)N2CCOCC2)CC1`, the cytotoxicity is -14.7%.

As to `COc1ccc(O)c(-c2cc(-c3cccs3)[nH]n2)c1`, the cytotoxicity was 34.1%.

As for `CC(=O)NC1(C(F)(F)F)C(=O)Nc2c1c(=O)[nH]c(=O)n2Cc1ccco1` (stereo not drawn), the cytotoxicity is -16.1%.

As for `COC(=O)c1ccc(C2C(C#N)=C(N)Oc3cc(C)n(C)c(=O)c32)cc1` (stereo not drawn), the cytotoxicity is -10.1%.

Regarding `Cc1ccc(NC(=O)CC2SCCNC2=O)cc1Cl` (stereo not drawn), the cytotoxicity is -0.4%.

Consider `O=C(O)CC(CNS(=O)(=O)c1ccccc1)c1ccccc1` (stereo not drawn), for which the cytotoxicity was 0%.

Consider `COc1ccc(N(CC(=O)N2CCc3ccccc32)S(=O)(=O)c2c(C)noc2C)cc1`, for which the cytotoxicity is 2%.

Turning to `CCOc1ccc2[nH]c(=O)c(CN(Cc3cccs3)C(CC)c3nnnn3C(C)(C)CC)cc2c1` (stereo not drawn), the cytotoxicity was 30.4%.

On to `CCOc1cccc(OCCOCCN2CCCC2)c1`, for which the cytotoxicity was -6.3%.

For `COc1cc(NC(=O)C2C3C=CC(C3)C2C(=O)O)c(OC)cc1Cl` (stereo not drawn), the cytotoxicity is 2.1%.

In the case of `c1ccc(N2CCN(c3nnc(Cc4cccnc4)c4ccccc34)CC2)nc1`, the cytotoxicity was 8.4%.

Consider `Cc1cccc(-n2c(SCC(=O)Nc3ccc4c(c3)OCO4)nnc2-c2ccoc2C)c1`, for which the cytotoxicity is 53.6% (active).

Take `Cc1ccc2nsnc2c1S(=O)(=O)N1CCN(C(=O)C2CCCO2)CC1` (stereo not drawn): the cytotoxicity is -15.6%.

With `O=C(COn1nnc2ccc(C(F)(F)F)cc21)Nc1nnc(-c2ccccc2)o1`, the cytotoxicity is 59.2% (active).

Take `CCOc1ccc(OCC)c(NC(=O)CN2CCN(c3cccc(C)c3C)CC2)c1`: the cytotoxicity was -0.1%.

On to `N#CC1=C(SCC(=O)NC23CC4CC(CC(C4)C2)C3)NC(=O)C(C#N)C12CCCCC2` (stereo not drawn), for which the cytotoxicity was 45.6%.

In the case of `C=CCOC(=O)CC(NC(=O)c1ccccc1)c1ccccc1` (stereo not drawn), the cytotoxicity was -11.4%.

As for `CCOC(=O)CC1=C(C(=O)OCC)C(c2ccc(OC)c(OC)c2)C(C#N)=C(N)O1` (stereo not drawn), the cytotoxicity is 5.7%.

Consider `CC(=O)NCCSC(=O)c1ccc(F)cc1`, for which the cytotoxicity is -2.7%.

With `COC(=O)c1cc(-c2c(C)oc3cc(OC(C)C)ccc3c2=O)c(C)o1`, the cytotoxicity is -13.5%.

With `COc1ccc(-c2nnc(COc3ccc4ccccc4c3)o2)cc1OC`, the cytotoxicity is -1.8%.

Consider `CCN(c1ccccc1)S(=O)(=O)c1ccc(C(=O)Nc2nnc(COC)o2)cc1`, for which the cytotoxicity was 44.5%.

Consider `Cc1cc(Cl)ccc1OCc1nc(-c2ccc(O)cc2)n[nH]1`, for which the cytotoxicity is 86.2% (active).

As for `Oc1c(/C=N/c2ncn[nH]2)ccc2ccccc12`, the cytotoxicity is 65.8% (active).

As to `CCn1c(SCC(=O)Nc2ccc3c(c2)OCCO3)nnc1-c1ccco1`, the cytotoxicity was 5.8%.

Consider `O=C(O)CCN1C(=O)C2C3C=CC(C3)C2C1=O` (stereo not drawn), for which the cytotoxicity is 4.7%.

In the case of `O=C(Cc1ccc(Cl)c(Cl)c1)OCC(=O)c1ccc[nH]1`, the cytotoxicity was -10.8%.

On to `CCOC(=O)Nc1ccc2c(c1)N(C(=O)CCN(C)C)c1ccccc1S2`, for which the cytotoxicity was 15%.

As to `C=CC(=C)CC(NC)c1ccccc1` (stereo not drawn), the cytotoxicity is 8.2%.

In the case of `COc1ccc(C2C(C#N)=C(N)Oc3cc(O)ccc32)cc1OC` (stereo not drawn), the cytotoxicity is -2.6%.

Turning to `O=C(Cc1cccs1)Nc1nc2ccccc2s1`, the cytotoxicity is 2.2%.

As to `O=C(COc1ccccc1)Nc1ccccc1N1CCCCC1`, the cytotoxicity is -5.3%.

For `COc1ccccc1NC(=O)C1=C(C)Nc2nnnn2C1c1ccncc1` (stereo not drawn), the cytotoxicity was -9.7%.

As for `COc1ccc(C2=NOC(CN3C(=O)c4ccccc4S3(=O)=O)C2)cc1` (stereo not drawn), the cytotoxicity is -0.1%.

As for `COc1ccc(S(=O)(=O)N(CC(=O)O)Cc2ccccc2)cc1OC`, the cytotoxicity was 1.8%.

`O=C(CN1CCc2ccccc2C1)c1cccs1`: the cytotoxicity was -6.1%.

Consider `CSc1nnc(-c2nnc(SC)n2-c2ccccc2)n1-c1ccccc1`, for which the cytotoxicity was -8.3%.

In the case of `O=C(c1ccc2ccccc2c1)N1CCN(c2ccc(O)cc2)CC1`, the cytotoxicity was 65.9% (active).

Regarding `O=C(/C=C/Nc1cccc(O)c1)c1ccccc1`, the cytotoxicity was 15%.

`COCCNC(=O)c1c(N)n(CCCn2ccnc2)c2nc3ccccc3nc12`: the cytotoxicity is 6.1%.

With `COc1ccc(NC(=O)CSc2nnc(-c3ccncc3)n2CC2CCCO2)c(OC)c1` (stereo not drawn), the cytotoxicity was -18.3%.

On to `COc1ccccc1C1CC(=O)Nc2cc3c(cc21)OCCO3` (stereo not drawn), for which the cytotoxicity is 63.8% (active).

For `Cc1cc(O)c(-c2cc(C(=O)Nc3ccc(S(=O)(=O)N4CCOCC4)cc3)[nH]n2)cc1C`, the cytotoxicity is 6.5%.

Consider `FC(F)(F)c1cc(-c2ccco2)nc(NCc2ccccc2)n1`, for which the cytotoxicity is 8.4%.

Consider `Fc1ccc(C2=Nn3c(nnc3-c3n[nH]c4c3CCC4)SC2)cc1`, for which the cytotoxicity was 1.2%.

Take `Cc1cccc(C2CC(c3ccccc3)Nc3ncnn32)c1` (stereo not drawn): the cytotoxicity is 0%.

Take `CC(C)(CSc1nncn1N)NS(=O)(=O)c1ccc(Cl)cc1`: the cytotoxicity is 0%.

On to `O=C(COC(=O)c1c2c(nc3ccccc13)CCCC2)Nc1ccc2c(c1)OCO2`, for which the cytotoxicity was 53.6% (active).

On to `CC(=O)C1=C(C)NC(SCC(=O)c2ccc(Cl)cc2Cl)=C(C#N)C1c1ccco1` (stereo not drawn), for which the cytotoxicity was 40.7%.

As for `O=C(CSc1nc2ccccc2o1)Nc1ccccc1`, the cytotoxicity is -14.6%.

Turning to `COc1ccc(Oc2c(-c3ccc(O)cc3O)n[nH]c2C)cc1`, the cytotoxicity is 27.1%.

On to `CCn1c(SCC(=O)Nc2cc(C)ccc2C)nc2c(c1=O)SC(C)C2` (stereo not drawn), for which the cytotoxicity is 8.9%.

As for `Cc1cc(C)nc(NS(=O)(=O)c2ccccc2)n1`, the cytotoxicity was 16.4%.

Regarding `CCOC(=O)N1CCN(C(=O)c2ccc3c(c2)N(CC)CCS3)CC1`, the cytotoxicity was 1%.

Take `COc1cccc(-c2nc(CS(=O)(=O)CC(=O)NCCC(C)C)c(C)o2)c1`: the cytotoxicity was 2.6%.

As for `c1ccc(Sc2nc(N3CCCCC3)nc(N3CCCCC3)n2)nc1`, the cytotoxicity is -16.3%.

`O=C1c2ccccc2NC(c2ccc(F)cc2)N1Cc1ccco1` (stereo not drawn): the cytotoxicity is 2.1%.

As to `CCOC(=O)Cc1nnc2c(Nc3ccccc3F)nc3nonc3n12`, the cytotoxicity is 53.8% (active).

As to `COc1ccccc1-c1cc(C(F)(F)F)nc(S(=O)(=O)CCCC(=O)N2CCCCC2C)n1` (stereo not drawn), the cytotoxicity is 50.1% (active).

As to `CCC(C)Sc1nnc(Cc2cc(=O)[nH]c(=O)[nH]2)n1-c1ccc(F)cc1` (stereo not drawn), the cytotoxicity was -12.7%.

As for `CCN(CC)c1ccc2c(C)c(-c3ccc(N)cc3)c(=O)oc2c1`, the cytotoxicity is 82.1% (active).

On to `Cc1ccc(C#N)c(SCc2cc3c(cc2Cl)OCO3)n1`, for which the cytotoxicity was 2.4%.

On to `Cn1c(=O)n(C)c2cc(NC(=O)CSc3nnc(-c4ccccc4O)n3-c3ccccc3)ccc21`, for which the cytotoxicity was 12.8%.

Turning to `COc1ccc2nc3c(cc2c1)c(NC(=O)c1cccs1)nn3CC(C)C`, the cytotoxicity is 52.8% (active).

As for `CCOc1cc(C)c(Cl)cc1S(=O)(=O)n1nnc2ccccc21`, the cytotoxicity was 52.2% (active).

Turning to `COc1ccc(CCNC2CC(=O)N(CCc3ccc(OC)c(OC)c3)C2=O)cc1OC` (stereo not drawn), the cytotoxicity was 6.1%.

With `CC(=O)N1CC=C2C(C#N)=C(N)C(C#N)(C#N)[C@H](c3ccoc3)[C@H]2C1`, the cytotoxicity was 13.2%.
